{"source": "the supplement of paper PMC8728848", "experiment_in_all_cases": "glycan array binding signal (z-score within array); higher = stronger binding", "conditions_in_all_cases": "glycan notation: IUPAC condensed, linker removed", "key": {"GalNAc(b1-4)GlcNAc": {"molecular_target": "GalNAc(b1-4)GlcNAc", "method_in_brief": "(§1)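 Glycan array data were curated from 3228 arrays in the Consortium for Functional Glycomics database and kept only where the protein sequence was available. Glycan names were converted to IUPAC-condensed notation, and columns mapping to the same glycan were averaged. The binding signal is a within-array Z-score, averaged across arrays of the same protein sequence at different concentrations or buffers and across linkers. Negative Z-scores can be read as non-binding.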"}, "GlcA(b1-3)GlcNAc": {"molecular_target": "GlcA(b1-3)GlcNAc", "method_in_brief": "as §1"}, "[1]": {"molecular_target": "GlcNAc(a1-3)Gal(b1-4)GlcNAc", "method_in_brief": "as §1"}, "[2]": {"molecular_target": "GlcNAc(b1-3)Gal(b1-4)GlcNAc(b1-3)Gal(b1-4)GlcNAc(b1-2)Man(a1-3)[GlcNAc(b1-3)Gal(b1-4)GlcNAc(b1-3)Gal(b1-4)GlcNAc(b1-2)Man(a1-6)]Man(b1-4)GlcNAc(b1-4)GlcNAc", "method_in_brief": "as §1"}, "[3]": {"molecular_target": "GlcNAc(b1-3)Gal(b1-4)GlcNAc(b1-3)Gal(b1-4)GlcNAc(b1-3)Gal(b1-4)GlcNAc(b1-2)Man(a1-3)[GlcNAc(b1-3)Gal(b1-4)GlcNAc(b1-3)Gal(b1-4)GlcNAc(b1-3)Gal(b1-4)GlcNAc(b1-2)Man(a1-6)]Man(b1-4)GlcNAc(b1-4)GlcNAc", "method_in_brief": "as §1"}, "[4]": {"molecular_target": "GlcNAc(b1-4)[GlcNAc(b1-6)]GalNAc", "method_in_brief": "as §1"}, "GlcNAc(b1-6)GalNAc": {"molecular_target": "GlcNAc(b1-6)GalNAc", "method_in_brief": "as §1"}, "[5]": {"molecular_target": "Neu5Ac(a2-3)Gal(b1-3)GlcNAc(b1-2)Man(a1-3)[GlcNAc(b1-4)][Neu5Ac(a2-3)Gal(b1-3)GlcNAc(b1-2)Man(a1-6)]Man(b1-4)GlcNAc(b1-4)GlcNAc", "method_in_brief": "as §1"}, "[6]": {"molecular_target": "Neu5Ac(a2-3)Gal(b1-4)GlcNAc(b1-2)[Neu5Ac(a2-3)Gal(b1-4)GlcNAc(b1-6)]Man(a1-6)[Neu5Ac(a2-3)Gal(b1-4)GlcNAc(b1-2)Man(a1-3)][GlcNAc(b1-4)]Man(b1-4)GlcNAc(b1-4)GlcNAc", "method_in_brief": "as §1"}, "[7]": {"molecular_target": "Neu5Ac(a2-3)Gal(b1-4)GlcNAc(b1-3)Gal(b1-4)GlcNAc(b1-3)Gal(b1-4)GlcNAc", "method_in_brief": "as §1"}, "[8]": {"molecular_target": "Neu5Ac(a2-3)Gal(b1-4)GlcNAc(b1-3)Gal(b1-4)[Fuc(a1-3)]GlcNAc", "method_in_brief": "as §1"}, "[9]": {"molecular_target": "Neu5Ac(a2-3)Gal(b1-4)[Fuc(a1-3)]GlcNAc(b1-6)[Neu5Ac(a2-3)Gal(b1-3)]GalNAc", "method_in_brief": "as §1"}, "[10]": {"molecular_target": "Neu5Ac(a2-3)[GalNAc(b1-4)]Gal(b1-4)GlcNAc", "method_in_brief": "as §1"}, "[11]": {"molecular_target": "Neu5Ac(a2-6)Gal(b1-4)GlcNAc(b1-2)Man(a1-3)[Neu5Ac(a2-6)Gal(b1-4)GlcNAc(b1-2)Man(a1-6)]Man(b1-4)GlcNAc(b1-4)GlcNAc", "method_in_brief": "as §1"}, "[12]": {"molecular_target": "Neu5Ac(b2-6)Gal(b1-4)GlcNAc", "method_in_brief": "as §1"}, "[13]": {"molecular_target": "Neu5Ac9Ac(a2-6)Gal(b1-4)GlcNAc", "method_in_brief": "as §1"}}, "note": "This is one part of a sample in which the strongest signals are shown more often than they occur."}
{"binder": "AT3G09350(27) (Arabidopsis thaliana), Q84J81 (protein) MAKDGPNWDGLLKWSLSHADGTRPTRQLSEEDRKWFMEAMQSQTVDVVKRMKEITLVMQTPEQVLVEHGVTPEDIQDLLDELQEHVESIDMANDLHSIGGLVPLLSFLKNSHANIRAKAADVVSTIVQNNPRSQELVMETNALESLLSNFTSDTDIHARTQALGAISSLIRHNKPGVTAFKLANGYAGLRDALASDSVRFQRKALNLLQYLLQEDDSDRSIATGLGFPRVMMHLASSDDAEIREAALRGLLELSREKNDGSSSIDKSDEKLRQLLEERIKGITLMSQEDLETVKEERQLVDLLWSICYNEPSSLREKGLVVLPGEDALPPDVASKLFEPPLRASAANRNATEKKDEPMKLLGP", "values": [{"measurement": "glycan array binding signal (z-score)", "setting": "GalNAc(b1-4)GlcNAc", "value": 7.59}, {"measurement": "glycan array binding signal (z-score)", "setting": "GlcA(b1-3)GlcNAc", "value": -0.957}, {"measurement": "glycan array binding signal (z-score)", "setting": "[1]", "value": -0.46}, {"measurement": "glycan array binding signal (z-score)", "setting": "[2]", "value": 0.28}, {"measurement": "glycan array binding signal (z-score)", "setting": "[3]", "value": 0.057}, {"measurement": "glycan array binding signal (z-score)", "setting": "[4]", "value": -0.008}, {"measurement": "glycan array binding signal (z-score)", "setting": "GlcNAc(b1-6)GalNAc", "value": 0.847}, {"measurement": "glycan array binding signal (z-score)", "setting": "[5]", "value": -0.8}, {"measurement": "glycan array binding signal (z-score)", "setting": "[6]", "value": -0.435}, {"measurement": "glycan array binding signal (z-score)", "setting": "[7]", "value": 0.446}, {"measurement": "glycan array binding signal (z-score)", "setting": "[8]", "value": -0.305}, {"measurement": "glycan array binding signal (z-score)", "setting": "[9]", "value": 0.415}, {"measurement": "glycan array binding signal (z-score)", "setting": "[10]", "value": -0.121}, {"measurement": "glycan array binding signal (z-score)", "setting": "[11]", "value": 0.535}, {"measurement": "glycan array binding signal (z-score)", "setting": "[12]", "value": 0.639}, {"measurement": "glycan array binding signal (z-score)", "setting": "[13]", "value": -0.732}]}
